Drawing on PubChem BioAssay (Tox21), this text covers Potency and outcome for seven molecules.

Each structure is given as a SMILES string. Results filed as inconclusive are left out. Calls of active or inactive are those of the source. Unless noted, calls follow the shape of the dose curve; as a rule, active = well fitted curve in the direction sought with a large enough effect in the repeat runs; inconclusive = weak or mixed curves; inactive = no such curve, though single readings can be large; an effect the other way counts as inactive or inconclusive.

The nature of assay [1]: qHTS assay to identify aromatase inhibitors - cell viability counter screen (AID 743084;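 also: cells stimulated with testosterone during compound exposure; nearly all actives have a fitted effect of over 55% in size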; also: potency is read from the fitted curve at half-maximal effect). (Quantitative high-throughput screening tests each substance at several concentrations.)
In assay [2] the target is Aryl hydrocarbon receptor (Homo sapiens) (UniProt P35869). Put plainly: qHTS assay to identify small molecule that activate the aryl hydrocarbon receptor (AhR) signaling pathway (AID 743085).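 Also: HG2L7.5c1 human HepG2 liver cells with stably integrated DRE-driven firefly reporter; series mostly up to about 70 µM; nearly all actives have a fitted effect of over 15% in size.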 The gist of the method:
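Steps: seed HepG2-AhR-luc cells; allow 5 h at 37C; pin-transfer test compound or vehicle; incubate 24 h at 37C; add viability dye (30 min, 37C) and read fluorescence; add luciferase substrate (30 min, RT) and read luminescence.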

Assay [3] is described as follows: qHTS assay to identify small molecule that activate the aryl hydrocarbon receptor (AhR) signaling pathway - cell viability counter screen (AID 743086). Also: nearly all actives have a fitted effect of over 45% in size. Also: potency is read from the fitted curve at half-maximal effect. A digest of the protocol:
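HepG2-AhR-luc (HG2L7.5c1) cells, 4000/well, treated 24 h at 37 C with compound; viability measured as CellTiter-Fluor fluorescence after 30 min in the same wells as the luciferase read.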

Assay [4] concerns the target Peroxisome proliferator-activated receptor gamma (Homo sapiens) (UniProt P37231). Put plainly: qHTS assay to identify small molecule agonists of the peroxisome proliferator-activated receptor gamma (PPARg) signaling pathway (AID 743094; active = well fitted activation curve with a large enough effect in the signal ratio in the repeat runs, not every such curve was filed as active; the % refers to the signal ratio). A digest of the protocol: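 Agonism was assessed in a beta-lactamase reporter system, HEK293H cells with a stably integrated UAS-bla construct under PPARg control; the 17 h treatment at 37C preceded a 1 h room-temperature FRET substrate read.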

The target is the same in assay [5]. As to the kind of experiment: qHTS assay to identify small molecule antagonists of the peroxisome proliferator-activated receptor gamma (PPARg) signaling pathway (AID 743191; calls by dose curve; also: series mostly up to about 63 µM; nearly all actives have a fitted effect of over 30% in size). The gist of the method:
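GeneBLAzer PPARg UAS-bla HEK293H cells, 5 h post-plating, exposed to compounds 17 h at 37C. LiveBLAzer B/G FRET substrate added for 1 h at room temperature; beta-lactamase reporter read by fluorescence intensity.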

Assay [6] in a line: qHTS assay to identify small molecule antagonists of the peroxisome proliferator-activated receptor gamma (PPARg) signaling pathway - cell viability counter screen (AID 743194). Also: nearly all actives have a fitted effect of over 55% in size. The gist of the method: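 Cytotoxicity counter screen in PPARg-bla HEK293H cells, same wells as reporter assay. Compounds plus 50 nM rosiglitazone (final) for 17 h at 37 C, then viability read by CellTiter-Glo luminescence.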

Assay [7] can be described thus: qHTS assay for small molecule agonists of the antioxidant response element (ARE) signaling pathway (AID 743202; active = well fitted activation curve with a large enough effect in the signal ratio in the repeat runs, not every such curve was filed as active; the % refers to the signal ratio). A digest of the protocol: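 HepG2 ARE-bla cells; 16 h treatment at 37 C; FRET-based beta-lactamase fluorescence read after 2 h substrate incubation at room temperature.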
Assay [8] can be described thus: qHTS assay for small molecule agonists of the antioxidant response element (ARE) signaling pathway - cell viability counter screen (AID 743203; calls by dose curve; also: nearly all actives have a fitted effect of over 55% in size). The gist of the method: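 ATP content via CellTiter-Glo luminescence served as the viability measure. Cells: ARE-bla HepG2, 2,000 per well. Exposure: 16 hrs, 37C/5% CO2.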
Assay [9] can be described thus: qHTS assay for small molecule activators of the heat shock response signaling pathway - cell viability counter screen (AID 743209). Also: nearly all actives have a fitted effect of over 50% in size. The gist of the method: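 Compounds dissolved in DMSO were added to overnight-plated HSE-bla HeLa cells and left 5 h at 37 C. Cell viability was quantified by luminescence using CellTiter-Glo.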
Assay [10] in a line: qHTS assay for small molecule activators of the heat shock response signaling pathway (AID 743210; active = well fitted activation curve with a large enough effect in the signal ratio in the repeat runs, with a control signal flat, not every such curve was filed as active; the % refers to the signal ratio;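 also: HeLa cells with beta-lactamase reporter driven by heat shock elements; series mostly up to about 63 µM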). A digest of the protocol:
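Following overnight attachment, HSE-bla HeLa cells received test compounds for 5 h at 37 C; beta-lactamase activity was then detected via FRET substrate fluorescence.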

The nature of assay [11]: qHTS assay to identify small molecule agonists of the peroxisome proliferator-activated receptor delta (PPARd) signaling pathway - cell viability counter screen (AID 743211). Also: nearly all actives have a fitted effect of over 55% in size. A digest of the protocol: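 Viability of GeneBLAzer PPARd UAS-bla HEK293H cells was assessed after 17 h compound incubation at 37C, using CellTiter-Glo reagent added after the reporter read and luminescence recorded 30 min later.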

In assay [12] the target is Peroxisome proliferator-activated receptor delta (Homo sapiens) (UniProt Q03181). Put plainly: qHTS assay to identify small molecule agonists of the peroxisome proliferator-activated receptor delta (PPARd) signaling pathway (AID 743212; calls by dose curve). A digest of the protocol: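 Tox21 library screened in GeneBLAzer PPARd UAS-bla HEK293H cells. After compound treatment at 37 C, a FRET-based beta-lactamase substrate was applied for 2 h and fluorescence recorded.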

The nature of assay [13]: qHTS assay to identify small molecule antagonists of the peroxisome proliferator-activated receptor delta (PPARd) signaling pathway - cell viability counter screen (AID 743213). Also: nearly all actives have a fitted effect of over 50% in size. A digest of the protocol: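 Same-well viability: cells pre-incubated 5 h, dosed with compound plus 300 nM L165041, kept 17 h at 37 C, FRET substrate 2 h RT, then CellTiter-Glo 30 min RT and luminescence.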

Assay [14] has as its target Peroxisome proliferator-activated receptor delta (Homo sapiens) (UniProt Q03181). As to the kind of experiment: qHTS assay to identify small molecule antagonists of the peroxisome proliferator-activated receptor delta (PPARd) signaling pathway (AID 743215; active = well fitted inhibition curve with a large enough effect in the signal ratio in the repeat runs, not every such curve was filed as active; the % refers to the signal ratio;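 also: cells stimulated with agonist L165041 at 300 nM final during compound exposure; series mostly up to about 62 µM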). A digest of the protocol:
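Here, a reporter line (HEK293H, beta-lactamase under a UAS) measures PPARd signaling. Compounds are tested against agonist L165041 at 300 nM final concentration over 17 h at 37 C, with fluorescence read after substrate.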

Assay [15] is described as follows: qHTS assay to identify small molecule agonists of the farnesoid-X-receptor (FXR) signaling pathway - cell viability counter screen (AID 743218). Also: nearly all actives have a fitted effect of over 45% in size. A digest of the protocol: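 Quantitative HTS counter screen measuring ATP-based viability via CellTiter-Glo luminescence in HEK 293T cells carrying a UAS-driven beta-lactamase reporter, after 16 h compound exposure at 37 C.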

A short description of assay [16]: qHTS assay to identify small molecule antagonists of the farnesoid-X-receptor (FXR) signaling pathway - cell viability counter screen (AID 743221; active = well fitted cell-killing curve with a large enough effect in the repeat runs, not every such curve was filed as active; also: nearly all actives have a fitted effect of over 50% in size). The gist of the method: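 Quantitative HTS of the Tox21 10K library run in parallel with the beta-lactamase reporter read. HEK 293T cells carrying a UAS-driven bla reporter got compound and 50 uM CDCA (final) for 16 h; ATP-based luminescence followed.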

For assay [17], the target named is Vitamin D3 receptor (Homo sapiens) (UniProt P11473). Put plainly: qHTS assay to identify small molecule agonists of the vitamin D receptor (VDR) signaling pathway (AID 743222; calls by dose curve). A digest of the protocol: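 Tox21 cell reporter format: VDR-bla line, 16 h compound exposure in 5% CO2 at 37C, then fluorescence intensity after 2 h with LiveBLAzer B/G FRET substrate.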

The target in assay [18] is Bile acid receptor (Homo sapiens) (UniProt Q96RI1). Put plainly: qHTS assay to identify small molecule antagonists of the farnesoid-X-receptor (FXR) signaling pathway (AID 743217; active = well fitted inhibition curve with a large enough effect in the signal ratio in the repeat runs, not every such curve was filed as active; the % refers to the signal ratio). The gist of the method:
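Test compounds are pin-transferred onto FXR-bla HEK 293T cells, then chenodeoxycholic acid is added at 50 uM final. After 16 h at 37 °C, LiveBLAzer B/G substrate is applied for 2 h at room temperature and fluorescence read.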

For assay [19] the target is unchanged. Put plainly: qHTS assay to identify small molecule agonists of the farnesoid-X-receptor (FXR) signaling pathway (AID 743220; active = well fitted activation curve with a large enough effect in the signal ratio in the repeat runs, not every such curve was filed as active; the % refers to the signal ratio). A digest of the protocol: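 FXR-UAS-bla HEK 293T cells carrying a UAS-driven beta-lactamase reporter were plated for 5 h at 37C/5% CO2, then exposed to DMSO-dissolved Tox21 10K compounds for 16 h at 37C. A LiveBLAzer B/G FRET substrate was loaded for 2 h at room temperature before fluorescence reading.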

Vitamin D3 receptor (Homo sapiens), sequence (P11473 whole entry, looked up): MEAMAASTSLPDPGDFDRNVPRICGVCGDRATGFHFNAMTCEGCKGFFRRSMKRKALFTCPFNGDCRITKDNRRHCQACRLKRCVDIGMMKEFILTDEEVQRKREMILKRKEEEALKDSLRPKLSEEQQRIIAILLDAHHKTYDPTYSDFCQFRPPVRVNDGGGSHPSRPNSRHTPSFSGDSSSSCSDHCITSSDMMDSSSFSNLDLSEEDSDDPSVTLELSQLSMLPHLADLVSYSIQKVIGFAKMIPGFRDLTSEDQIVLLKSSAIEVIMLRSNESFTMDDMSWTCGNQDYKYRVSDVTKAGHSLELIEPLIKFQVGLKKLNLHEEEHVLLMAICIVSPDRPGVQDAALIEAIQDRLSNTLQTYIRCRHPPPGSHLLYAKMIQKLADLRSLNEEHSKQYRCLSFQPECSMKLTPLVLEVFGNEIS
Peroxisome proliferator-activated receptor delta (Homo sapiens), sequence (Q03181 whole entry, looked up): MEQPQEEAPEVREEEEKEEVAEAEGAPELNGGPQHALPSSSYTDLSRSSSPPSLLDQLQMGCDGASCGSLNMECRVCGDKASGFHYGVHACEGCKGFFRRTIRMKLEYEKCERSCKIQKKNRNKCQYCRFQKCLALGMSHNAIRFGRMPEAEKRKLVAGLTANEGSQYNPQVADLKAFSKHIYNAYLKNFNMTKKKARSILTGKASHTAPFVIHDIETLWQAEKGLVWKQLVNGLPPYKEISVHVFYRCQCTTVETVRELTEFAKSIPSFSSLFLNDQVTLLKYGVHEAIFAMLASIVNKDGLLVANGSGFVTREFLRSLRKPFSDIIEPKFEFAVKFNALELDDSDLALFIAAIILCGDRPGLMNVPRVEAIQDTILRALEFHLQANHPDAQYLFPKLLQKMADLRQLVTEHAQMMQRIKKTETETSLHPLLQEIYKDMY
Peroxisome proliferator-activated receptor gamma (Homo sapiens), sequence (P37231 whole entry, looked up): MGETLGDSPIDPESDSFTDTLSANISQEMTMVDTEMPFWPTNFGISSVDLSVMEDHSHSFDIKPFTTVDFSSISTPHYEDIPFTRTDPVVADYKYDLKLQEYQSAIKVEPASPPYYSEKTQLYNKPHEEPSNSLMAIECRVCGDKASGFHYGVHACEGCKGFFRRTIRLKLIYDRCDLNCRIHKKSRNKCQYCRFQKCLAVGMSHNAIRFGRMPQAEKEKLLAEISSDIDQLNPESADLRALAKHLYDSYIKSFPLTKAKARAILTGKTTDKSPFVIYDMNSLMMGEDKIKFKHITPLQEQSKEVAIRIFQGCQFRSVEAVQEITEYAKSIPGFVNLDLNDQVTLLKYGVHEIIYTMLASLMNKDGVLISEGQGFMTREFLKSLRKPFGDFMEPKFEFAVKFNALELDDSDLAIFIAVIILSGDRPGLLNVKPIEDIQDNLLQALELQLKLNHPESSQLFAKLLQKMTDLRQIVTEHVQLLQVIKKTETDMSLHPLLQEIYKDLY
Aryl hydrocarbon receptor (Homo sapiens), sequence (P35869 whole entry, looked up): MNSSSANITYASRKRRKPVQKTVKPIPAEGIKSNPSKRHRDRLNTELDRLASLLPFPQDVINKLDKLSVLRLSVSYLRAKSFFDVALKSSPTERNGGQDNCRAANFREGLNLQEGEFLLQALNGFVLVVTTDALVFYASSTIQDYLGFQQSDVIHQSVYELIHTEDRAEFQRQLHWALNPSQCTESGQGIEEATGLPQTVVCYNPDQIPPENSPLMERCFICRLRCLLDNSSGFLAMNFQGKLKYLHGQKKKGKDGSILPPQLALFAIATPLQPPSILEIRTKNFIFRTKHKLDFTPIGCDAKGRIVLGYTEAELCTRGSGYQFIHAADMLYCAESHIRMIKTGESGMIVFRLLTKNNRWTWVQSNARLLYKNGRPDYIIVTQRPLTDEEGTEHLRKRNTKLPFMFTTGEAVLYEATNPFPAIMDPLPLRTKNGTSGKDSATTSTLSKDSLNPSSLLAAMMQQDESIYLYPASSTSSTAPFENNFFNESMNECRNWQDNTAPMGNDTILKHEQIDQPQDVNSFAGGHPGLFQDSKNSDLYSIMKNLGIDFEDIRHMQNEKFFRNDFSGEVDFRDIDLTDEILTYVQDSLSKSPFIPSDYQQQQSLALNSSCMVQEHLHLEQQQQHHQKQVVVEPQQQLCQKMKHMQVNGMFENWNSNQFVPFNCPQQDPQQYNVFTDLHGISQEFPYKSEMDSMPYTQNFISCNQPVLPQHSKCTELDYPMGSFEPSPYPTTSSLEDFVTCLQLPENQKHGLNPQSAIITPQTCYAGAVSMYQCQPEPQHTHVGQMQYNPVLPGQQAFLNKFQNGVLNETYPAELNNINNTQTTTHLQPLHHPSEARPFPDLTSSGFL
Bile acid receptor (Homo sapiens), sequence (Q96RI1 whole entry, looked up): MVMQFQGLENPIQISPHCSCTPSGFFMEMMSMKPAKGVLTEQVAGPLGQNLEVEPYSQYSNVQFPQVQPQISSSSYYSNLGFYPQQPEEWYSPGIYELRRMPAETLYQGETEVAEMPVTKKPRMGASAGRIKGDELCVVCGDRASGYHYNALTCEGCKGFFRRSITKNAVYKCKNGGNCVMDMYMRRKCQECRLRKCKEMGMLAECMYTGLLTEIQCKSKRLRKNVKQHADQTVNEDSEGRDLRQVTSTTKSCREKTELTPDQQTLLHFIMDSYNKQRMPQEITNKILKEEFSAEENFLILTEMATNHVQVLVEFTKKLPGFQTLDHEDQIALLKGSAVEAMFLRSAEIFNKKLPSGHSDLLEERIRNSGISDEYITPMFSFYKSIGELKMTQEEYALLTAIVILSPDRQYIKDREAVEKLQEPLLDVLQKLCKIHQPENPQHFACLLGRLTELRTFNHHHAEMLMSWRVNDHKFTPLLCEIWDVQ

`CCCCC1(COC(=O)CCC(=O)O)C(=O)N(c2ccccc2)N(c2ccccc2)C1=O`: the Potency entry in assay [1], in assay [2], in assay [3], in assay [4], in assay [5] and in [6] was “inactive” in each case. Also, the Potency result in assay [7], in assay [8], in [9], in [11], in assay [12] and in [13] was “inactive” each time. Also, the Potency result in assay [14], in assay [15], in assay [16] and in [17] was “inactive” in each case. For the same molecule, the outcome in assay [10] was inactive.
As to `CN(N=O)C(=O)N[C@@H]1[C@@H](O)[C@H](O)[C@@H](CO)O[C@@H]1O`, the Potency entry in [1], in assay [2], in [3], in assay [4], in assay [5] and in assay [6] was “inactive” throughout. The Potency entry in [7], in assay [8], in assay [9], in assay [11], in assay [12] and in assay [13] was “inactive” throughout. Also, the Potency result in assay [14], in assay [18], in assay [15], in assay [16] and in [17] was “inactive” throughout. Besides, the call in assay [10] and in assay [19] was inactive.
For the molecule `CCCCNC(=O)NS(=O)(=O)c1ccc(C)cc1`, the Potency entry in assay [1], in assay [2], in [3], in assay [4], in assay [5] and in assay [6] was “inactive” each time. Moreover, the Potency result in assay [7], in assay [8], in assay [9], in assay [11], in assay [12] and in assay [13] was “inactive” in each case. Further, the Potency result in assay [14], in assay [18], in [15], in assay [16] and in assay [17] was “inactive” each time. The outcome in assay [10] and in assay [19] was inactive.
Consider `O=C1O[C@H]([C@@H](O)CO)C(O)=C1O`, for which the Potency entry in assay [1], in assay [2], in assay [3], in assay [4], in assay [5] and in assay [6] was “inactive” throughout. For the same molecule, the Potency result in assay [7], in assay [8], in assay [9], in [11], in [13] and in assay [15] was “inactive” each time. The Potency result in [16] was “inactive”.
On to `Cc1cccc(C)c1`, for which the Potency result in assay [1], in assay [2], in assay [3], in [4], in assay [5] and in assay [6] was “inactive” throughout. Further, the Potency entry in assay [7], in [8], in [9], in assay [11], in assay [12] and in assay [13] was “inactive” each time. Besides, the Potency result in assay [14], in [15], in assay [16] and in [17] was “inactive” throughout. The call in [10] was inactive.
As for `CN(C)CCOC(C)(c1ccccc1)c1ccccn1` (stereo unspecified), the Potency entry in [1], in assay [2], in [3], in assay [4], in [5] and in assay [6] was “inactive” throughout. For the same molecule, the Potency result in assay [7], in [8], in assay [9], in assay [11], in assay [12] and in [13] was “inactive” each time. Further, the Potency result in assay [14], in assay [18], in [15], in assay [16] and in assay [17] was “inactive” in each case. The call in [10] and in [19] was inactive.
As for `O=S1(=O)OC(c2ccc(O)cc2)(c2ccc(O)cc2)c2ccccc21`, the Potency in assay [1] was 27.3 µM (active); in assay [3] it was 24.3 µM (active). Further, the Potency result in assay [2], in assay [4], in assay [5], in [6], in assay [7] and in [8] was “inactive” each time. In addition, the Potency entry in assay [9], in assay [11], in assay [12], in [13], in [14] and in assay [15] was “inactive” in each case. In addition, the Potency result in [16] and in assay [17] was “inactive” each time. The molecule was classed as inactive in assay [10].
